According to PubChem BioAssay AID488969 (Vanderbilt High Throughput Screening Facility, 2010):
Whole data set: some 110,000 compounds, median “z-score” near -0.1, cut for the highest 2% near 2. For the sample, the highest values were picked, then their nearest neighbours and some compounds at random. The source made the active and inactive calls.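 How the source made its calls: active means z-score in the third read window above 3 or below -3; inactive means the rest.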

molecular target: Metabotropic glutamate receptor 8 (Rattus norvegicus) (UniProt P70579); assay: rat mGluR8 modulators via GIRK flux, primary screen, cell-based, thallium flux, HTS (AID 488969); conditions: HEK293 rat mGluR8, GIRK (G protein-gated inwardly rectifying potassium channel) thallium flux, FluoZin2; at 10 µM; stronger effect = higher value; submaximal glutamate (EC20) added with thallium
Sequence (P70579 whole entry, looked up): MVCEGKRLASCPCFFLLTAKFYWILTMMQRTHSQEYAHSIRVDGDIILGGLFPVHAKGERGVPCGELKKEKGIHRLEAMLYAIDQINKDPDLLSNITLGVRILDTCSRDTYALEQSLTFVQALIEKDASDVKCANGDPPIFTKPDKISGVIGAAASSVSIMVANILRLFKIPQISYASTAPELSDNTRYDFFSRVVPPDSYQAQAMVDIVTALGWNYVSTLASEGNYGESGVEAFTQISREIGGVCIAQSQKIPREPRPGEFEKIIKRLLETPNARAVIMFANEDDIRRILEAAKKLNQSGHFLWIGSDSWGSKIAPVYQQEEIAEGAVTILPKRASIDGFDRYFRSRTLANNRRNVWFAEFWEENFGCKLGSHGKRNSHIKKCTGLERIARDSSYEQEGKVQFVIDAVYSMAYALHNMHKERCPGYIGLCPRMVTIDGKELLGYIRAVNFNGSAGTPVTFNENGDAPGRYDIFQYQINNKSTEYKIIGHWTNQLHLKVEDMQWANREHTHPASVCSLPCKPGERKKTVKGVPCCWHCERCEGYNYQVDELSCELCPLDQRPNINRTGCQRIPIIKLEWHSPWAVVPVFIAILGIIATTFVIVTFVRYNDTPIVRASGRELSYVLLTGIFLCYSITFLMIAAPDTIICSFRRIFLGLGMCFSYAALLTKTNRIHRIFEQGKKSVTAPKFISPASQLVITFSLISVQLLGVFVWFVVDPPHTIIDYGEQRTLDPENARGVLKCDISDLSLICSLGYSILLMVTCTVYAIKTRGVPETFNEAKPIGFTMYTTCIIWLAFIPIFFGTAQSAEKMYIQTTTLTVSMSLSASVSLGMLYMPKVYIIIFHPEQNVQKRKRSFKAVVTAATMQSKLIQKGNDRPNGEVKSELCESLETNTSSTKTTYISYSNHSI

Q: How did the z-score turn out when `Cc1ccc(C)c(/C=N/NC(=S)NCCc2ccccc2)c1` was run?
A: 1.17

Q: How did the z-score turn out when `Cc1ccc(C(=O)N/N=C2\SCC(=O)N2c2cc(C)ccc2C)cc1` was run?
A: -0.396

Q: With `Cc1c(NC(=O)CC(=O)Nc2c(C)n(C)n(-c3ccccc3)c2=O)c(=O)n(-c2ccccc2)n1C` as the compound, how does the z-score read?
A: -0.0936

Q: `Cc1ccc(-n2c(O)c(C=NCc3ccccn3)c3ccccc3c2=O)cc1` was tested. Which z-score did it give?
A: -0.774

Q: For `Cc1ccc(N=Nc2c(C)[nH][nH]c2=O)c(C)c1`, which z-score is on record?
A: 0.772

Q: For `CC1(C)CC(=O)c2cn3nc(C(F)(F)F)nc3nc2C1`, which z-score is on record?
A: -0.129

Q: With `CC(=O)Nc1nc2ccc(C(=O)NC3CCCCC3)cc2s1` as the compound, how does the z-score read?
A: -0.32

Q: For `CCOC(=O)N1CCN(C(=O)CN(c2cc(Cl)ccc2OC)S(=O)(=O)c2ccccc2)CC1`, which z-score is on record?
A: -0.359

Q: Which z-score does the source give for `Cc1ccc(-c2noc(CCC(=O)NCCN3CCN(Cc4ccccc4)CC3)n2)cc1` here?
A: -0.696

Q: Which z-score does the source give for `CCc1ccc(/C=C/C(=O)c2c(C)cc(C)[nH]c2=O)cc1` here?
A: -0.106

Q: Which z-score does the source give for `O=C(NCc1ccc2c(c1)OCO2)C1CC(c2ccccc2O)=NO1` (stereo not given) here?
A: 0.36

Q: `O=C(O)CCN1C(=O)/C(=C/c2ccc(-c3nc4ccccc4s3)o2)SC1=S` was tested. Which z-score did it give?
A: 1.83

Q: Which z-score does the source give for `CC(/C=N\NC(=O)c1cccnc1)c1ccccc1` (stereo not given) here?
A: -0.201

Q: `O=C(COC(=O)Cn1cnc2ccccc2c1=O)Nc1ccccc1Sc1ccc(Cl)cc1` was tested. Which z-score did it give?
A: 0.148

Q: Which z-score does the source give for `Cc1nn(C(=O)c2nn(C)cc2Cl)c(C)c1Br` here?
A: 0.0765

Q: Which z-score does the source give for `COC(=O)c1cc2sccc2n1CC(=O)N1CCCc2ccccc21` here?
A: 2.64

Q: `CC(C)(C)Nc1nc(NN)nc(NC(C)(C)C)n1` was tested. Which z-score did it give?
A: -0.766

Q: With `CCNC(=S)N/N=C/c1cccc(C)c1` as the compound, how does the z-score read?
A: 0.00977

Q: Which z-score does the source give for `O=C(c1ccc(OCC2CCCO2)cc1)N1CCN(c2ccccc2)CC1` (stereo not given) here?
A: -0.525

Q: Which z-score does the source give for `CC(C)(C)NC(=O)c1ccc2nccnc2c1` here?
A: 0.232

Q: How did the z-score turn out when `O=C(C1CCN(S(=O)(=O)N2CCOCC2)CC1)N1CCc2ccccc21` was run?
A: -1.37

Q: Which z-score does the source give for `Clc1ccc(CNCCC2=CCCCC2)cc1` here?
A: 2.27

Q: How did the z-score turn out when `CCOC(=O)c1sc(NN=C(C(=O)OC)C(=O)OC)c(C(=O)OCC)c1C` was run?
A: 2.57

Q: How did the z-score turn out when `CCOc1ccc2[nH]c(=O)c(C(c3nnnn3C3CCCCC3)N3CCN(CC)CC3)cc2c1` (stereo not given) was run?
A: 0.408

Q: For `CC1CC(C)CN(C(=O)c2cc(-c3ccccn3)nc3ccccc23)C1` (stereo not given), which z-score is on record?
A: -1.27

Q: Which z-score does the source give for `O=C(CC(O)(C(F)(F)F)C(F)(F)F)Nc1ccc(Cl)c(Cl)c1` here?
A: 6.91 (active)

Q: With `CN(C)CCNc1oc(COc2ccc(-c3ccccc3)cc2)nc1C#N` as the compound, how does the z-score read?
A: 2.06

Q: `CCN(C(=O)C1CCN(S(=O)(=O)c2cccc3nonc23)CC1)c1ccccc1` was tested. Which z-score did it give?
A: -0.39

Q: How did the z-score turn out when `Cc1cccc(NC(=S)NC(=O)CCc2ccccc2)c1` was run?
A: 2.74

Q: For `COc1ccc(C(CCNCc2ccccc2F)c2ccc(F)cc2)cc1` (stereo not given), which z-score is on record?
A: 3.61 (active)
